Shown is part of a subset that was picked to be rich in hits.
IL-1B inflam inh: inflammasome signaling inhibition, IL-1 beta readout. THP-1 LPS/ATP IL-1B secretion, AlphaLISA, 16 h; hits give low values. activity change, % at 57.5 µM. 4.7% of 360,000 active. AID 743279; in the data active = activity change below about -50%; inconclusive = mostly about -30% to -49%
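THP-1 cells pretreated 1 hr with compounds (up to 57.5 uM final), then stimulated with LPS (250 ng/mL final) plus ATP (1.25 mM final); secreted IL-1B measured by AlphaLISA after 16 hr, decreased signal indicating inhibition.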
DT40 TDP1 CPT: DT40-hTDP1 cell growth loss with CPT; chicken DT40 Tdp1-/-;hTDP1 cells + 20 nM CPT, ATP luminescence, 48 h; Potency, µM (highest dose often 46.2 µM), inactives show at the highest dose activity change, negative = growth inhibition, most hits filed as inhibitors; AID 686979; 12% of 420,000 active; note: potency is the fitted concentration of half-maximal effect; nearly all actives have a fitted effect of over 55% in size
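Chicken DT40 Tdp1-/- cells complemented with human TDP1, 400 cells/well, exposed to compounds plus 20 nM camptothecin for at least 48 h at 37 C; viability read as ATP content by CellTiter-Glo luminescence.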
DT40 TDP1 no CPT: qHTS for Inhibitors of human tyrosyl-DNA phosphodiesterase 1 (TDP1): qHTS in cells in absence of CPT | 15% of 420,000 active | Potency, µM (titrated, usually from 46.2 µM), inactives show at the highest dose activity change, negative = growth inhibition, usual class: inhibitors | AID 686978, 2013 | DT40 Tdp1-/- hTDP1 cells, no CPT, ATP luminescence, 48 h; note: potency is the fitted concentration of half-maximal effect; nearly all actives have a fitted effect of over 55% in size
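Growth of hTDP1-complemented DT40 Tdp1-knockout cells is measured by ATP luminescence after at least 48 hr compound exposure at 37 °C, with DMSO substituting for the 20 nM CPT used in the parallel screen.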
HT1080 IDH1KD tx: kills HT-1080 cells with IDH1 knockdown; HT-1080 IDH1 knockdown viability, ATP luminescence, 48 h; Potency, µM (titrated, usually from 46.1 µM), without a hit: top-dose activity, negative = toxicity, usual class: cytotoxic; 2% of 360,000 active;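 note: potency is the fitted concentration of half-maximal effect; 0% = DMSO wells and -100% = cell-free medium wells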
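After a 2 h attachment period, IDH1KD HT-1080 cells took pin-transferred compound for 48 h at 37 °C; ATP-based luminescence after 10 min room-temperature reagent incubation reported viability.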
ALOX12 inh: blocks human arachidonate 12S-lipoxygenase; purified 12hLO, xylenol orange hydroperoxide absorbance; Potency, µM (top dose mostly 108 µM), for inactives: at the highest dose activity change, negative = inhibition, most hits filed as inhibitors; 1.1% of 580,000 active; note: potency is the fitted concentration of half-maximal effect
Target sequence (P18054 whole entry, looked up): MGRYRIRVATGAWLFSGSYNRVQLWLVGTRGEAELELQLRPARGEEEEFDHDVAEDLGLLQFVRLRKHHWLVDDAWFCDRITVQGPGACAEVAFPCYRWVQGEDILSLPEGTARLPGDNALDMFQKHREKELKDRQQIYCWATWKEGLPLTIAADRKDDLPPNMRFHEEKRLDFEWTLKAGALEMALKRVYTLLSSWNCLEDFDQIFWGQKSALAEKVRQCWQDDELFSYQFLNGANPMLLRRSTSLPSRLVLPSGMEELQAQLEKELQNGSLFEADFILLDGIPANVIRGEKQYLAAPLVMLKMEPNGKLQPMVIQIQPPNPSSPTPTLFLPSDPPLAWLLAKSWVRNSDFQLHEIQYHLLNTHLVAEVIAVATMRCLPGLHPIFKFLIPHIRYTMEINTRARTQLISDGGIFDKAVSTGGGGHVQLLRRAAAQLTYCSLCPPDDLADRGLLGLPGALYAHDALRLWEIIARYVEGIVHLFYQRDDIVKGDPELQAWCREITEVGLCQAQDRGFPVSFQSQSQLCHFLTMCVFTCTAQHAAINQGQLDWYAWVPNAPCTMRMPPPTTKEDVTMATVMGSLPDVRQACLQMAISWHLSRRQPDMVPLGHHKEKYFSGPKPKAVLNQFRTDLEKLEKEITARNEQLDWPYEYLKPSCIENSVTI
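Hydroperoxide product was detected by ferrous iron/xylenol orange as the 573 to 405 nm absorbance ratio. Arachidonic acid at 40 uM (final) was turned over for 30 min at room temperature by 150 nM human 12hLO, pH 7.0 Hepes buffer, after 15 min compound preincubation.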
HT1080-NT tox: kills 2HG-producing HT-1080-NT fibrosarcoma cells; Potency, µM (series often up to 46.1 µM), for the others: top-dose activity, negative = less viability, usual class: cytotoxic; AID 686970; HT-1080-NT fibrosarcoma viability, CellTiter-Glo ATP luminescence, 48 h; 1.6% of 360,000 active;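 note: NT is the 2HG producing partner of a matched IDH1 knockdown line; potency is the fitted concentration of half-maximal effect; 0% = DMSO-treated cells and -100% = media-only wells without cells; nearly all actives have a fitted effect of over 55% in size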
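A 48-hour cytotoxicity screen used HT-1080-NT cells plated 2 hours before compound delivery. ATP-based CellTiter-Glo luminescence measured viability, normalized to DMSO and no-cell controls.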
An asterisk follows results filed as active; [ ] = dose if it differs, or a comment. Unless noted, calls come from the whole dose curve; as a rule, active = well fitted curve in the direction sought with a large enough effect; inconclusive = small, poorly fitted or top-dose-only effect, or another doubt; inactive = no such curve, though single readings can be large; an effect the other way counts as inactive or inconclusive. Unless noted, % is set by controls: 0 for no effect and ±100 for the full control effect.

For COc1ccc(OCCNC(=O)C2(C)CCN2Cc2ccc3ccccc3c2)cc1 (stereo unspecified) the results were IL-1B inflam inh -13.6, DT40 TDP1 CPT 29.1µM*, DT40 TDP1 no CPT 16.4µM*, HT1080 IDH1KD tx inconclusive, ALOX12 inh -0.8% and HT1080-NT tox inconclusive.
`O=C(NCC1CCCO1)c1ccccc1-c1nc(-c2ccccc2F)no1` (stereo unspecified) gave IL-1B inflam inh -7.7, DT40 TDP1 CPT -25.9%, DT40 TDP1 no CPT 4.8%, HT1080 IDH1KD tx -3.8%, ALOX12 inh -7.3% and HT1080-NT tox -2.3%.
CCN1CC(CN(C)Cc2cn(-c3cccc(C)c3)nc2-c2cccc(F)c2)CC1=O (stereo unspecified) was read as IL-1B inflam inh inconclusive, DT40 TDP1 CPT 16.4µM*, DT40 TDP1 no CPT 18.4µM*, HT1080 IDH1KD tx -6.6%, ALOX12 inh -13.7% and HT1080-NT tox 2.1%.
Screening CCOC1CCCc2oc(-c3ccc(OC)cc3)c(C#CCCO)c21 (stereo unspecified) returned DT40 TDP1 CPT inconclusive, DT40 TDP1 no CPT 16.4µM*, HT1080 IDH1KD tx inconclusive, ALOX12 inh -23.5% and HT1080-NT tox -19.0%.
`O=S(=O)(c1ccccc1)N1CCCc2nc(-c3ccc(F)cc3)ccc21` gave ALOX12 inh -7.6%.
Screening CCCCOc1ccc(CSC2=NCCN2)cc1[N+](=O)[O-] returned IL-1B inflam inh -99.0*, DT40 TDP1 CPT 18.4µM*, DT40 TDP1 no CPT 20.6µM*, HT1080 IDH1KD tx -22.3%, ALOX12 inh -1.9% and HT1080-NT tox inconclusive.
Screening OC1c2cc(Br)ccc2N=C2CCCN21 (stereo unspecified) returned IL-1B inflam inh -97.5*, DT40 TDP1 CPT 11.6µM*, DT40 TDP1 no CPT 18.4µM*, HT1080 IDH1KD tx -11.9%, ALOX12 inh -1.2% and HT1080-NT tox inconclusive.
Screening CC(CC(=O)N1CCN(c2cccc(Cl)c2)CC1)S(=O)(=O)c1ccc2c(c1)NC(=O)CO2 (stereo unspecified) returned IL-1B inflam inh -13.7, DT40 TDP1 CPT 4.11µM*, DT40 TDP1 no CPT 2.31µM*, HT1080 IDH1KD tx -4.1%, ALOX12 inh 1.9% and HT1080-NT tox -4.3%.
Screening C[C@@H]1CN([C@H](C)CO)C(=O)c2cc(NC(=O)Nc3ccc(F)cc3)ccc2O[C@@H](C)CCCCO[C@H]1CN(C)S(=O)(=O)c1cccs1 returned IL-1B inflam inh inconclusive, DT40 TDP1 CPT inconclusive, DT40 TDP1 no CPT 25.9µM*, HT1080 IDH1KD tx inconclusive, ALOX12 inh inconclusive and HT1080-NT tox -24.8%.
`COc1ccc(S(=O)(=O)N(C)C)cc1NC(=O)CSc1nnc2ccccn12` gave ALOX12 inh -13.1%.
For COc1ccc(NC(=O)/C(C#N)=C\C=C\c2ccco2)cc1 the results were IL-1B inflam inh -22.1, DT40 TDP1 CPT 8.2µM*, DT40 TDP1 no CPT 2.91µM*, HT1080 IDH1KD tx 20.6µM*, ALOX12 inh inconclusive and HT1080-NT tox inconclusive.
C[C@H]1CN=C(Nc2ccccc2)N1CC1CCCCC1 was read as IL-1B inflam inh -3.9, DT40 TDP1 CPT inconclusive, DT40 TDP1 no CPT inconclusive, HT1080 IDH1KD tx 2.5%, ALOX12 inh -6.6% and HT1080-NT tox -3.1%.
For CC1CCCC(C)N1C(=O)COC(=O)c1ccc2c(c1)OCO2 (stereo unspecified) the results were IL-1B inflam inh 12.8, DT40 TDP1 CPT -0.7%, DT40 TDP1 no CPT 29.1µM*, HT1080 IDH1KD tx -0.5%, ALOX12 inh 4.7% and HT1080-NT tox -6.1%.
`Cc1ccc(/C=C/C(=O)Nc2cccc3ncccc23)o1` gave IL-1B inflam inh -20.7, DT40 TDP1 CPT inconclusive, DT40 TDP1 no CPT inconclusive, HT1080 IDH1KD tx 0.8%, ALOX12 inh -23.6% and HT1080-NT tox 0.0%.
`CCCCCN(C(=O)CCC(=O)OCc1ccc(C(C)(C)C)cc1)c1c(N)n(CCCC)c(=O)[nH]c1=O` gave IL-1B inflam inh inactive, DT40 TDP1 CPT inconclusive, DT40 TDP1 no CPT inconclusive, HT1080 IDH1KD tx inconclusive, ALOX12 inh -2.6% and HT1080-NT tox -27.4%.
Screening Cc1ccc(CSCCCn2c(=O)c3c(ncn3C)n(C)c2=O)cc1 returned ALOX12 inh 8.2%.
For CCCn1c(C)cc(C(=O)COC(=O)c2ccc(Cl)c(S(=O)(=O)N3CCCC3)c2)c1C the results were IL-1B inflam inh 11.2, DT40 TDP1 CPT 23.1µM*, DT40 TDP1 no CPT 14.6µM*, HT1080 IDH1KD tx 3.5%, ALOX12 inh 0.0% and HT1080-NT tox -2.4%.
Cc1nc2ccccc2n1CC(=O)NC1CCCCCC1 was read as IL-1B inflam inh 0.0, DT40 TDP1 CPT 11.6µM*, DT40 TDP1 no CPT 13µM*, HT1080 IDH1KD tx inconclusive, ALOX12 inh -3.7% and HT1080-NT tox inconclusive.
Screening COc1ccc(NC(=O)CN(C)C(=O)c2ccc(-c3cc(Cl)ccc3Cl)o2)cc1 returned ALOX12 inh -10.1%.
Screening CC1=C(C(=O)OCc2ccccc2)C(c2cccs2)N2C(=O)CCSC2=N1 (stereo unspecified) returned IL-1B inflam inh -56.4*, DT40 TDP1 CPT 0.3%, DT40 TDP1 no CPT -25.3%, HT1080 IDH1KD tx -7.0%, ALOX12 inh -1.2% and HT1080-NT tox -15.3%.
For COc1ccc(NC(=O)c2nn(C)c3c2CS(=O)(=O)c2ccccc2-3)cc1Cl the results were DT40 TDP1 CPT inconclusive, DT40 TDP1 no CPT -28.9% and ALOX12 inh 2.5%.
COc1ccccc1-c1noc2c1C(=O)N(Cc1cn(Cc3ccccc3)nn1)CC2 was read as IL-1B inflam inh 0.0, DT40 TDP1 CPT inconclusive, DT40 TDP1 no CPT inconclusive, HT1080 IDH1KD tx -0.4%, ALOX12 inh inconclusive and HT1080-NT tox -1.0%.
`CC1CCCN(C(=O)c2cc(-c3cccs3)nc3ccccc23)C1` (stereo unspecified) gave IL-1B inflam inh -20.6, DT40 TDP1 CPT inconclusive, DT40 TDP1 no CPT 23.1µM*, HT1080 IDH1KD tx -24.9%, ALOX12 inh 0.9% and HT1080-NT tox -19.9%.
For Cc1ccc2occ(CC(=O)Nc3ccc(S(=O)(=O)N4CCCC(C)C4)cc3)c2c1 (stereo unspecified) the results were DT40 TDP1 CPT inconclusive, DT40 TDP1 no CPT inconclusive and ALOX12 inh 0.7%.
`CCCCCn1c(=N)n(CC(O)COc2ccccc2OC)c2ccccc21` (stereo unspecified) gave IL-1B inflam inh -58.8*, DT40 TDP1 CPT 3.66µM*, DT40 TDP1 no CPT 5.8µM*, HT1080 IDH1KD tx inconclusive, ALOX12 inh -8.2% and HT1080-NT tox inconclusive.
COC(=O)c1cnc(N2CCN(c3ccccn3)CC2)c2ccccc12 was read as ALOX12 inh -4.0%.

Screening results as filed in PubChem BioAssay.
